Assay results from PubChem BioAssay (Tox21).
Results filed as inconclusive are left out. Calls of active or inactive are those of the source. The call rests on the fitted dose curve; in most records, active means well fitted curve in the direction sought with a large enough effect in the repeat runs; inconclusive means weak or mixed curves; inactive means no such curve, though single readings can be large; an effect the other way counts as inactive or inconclusive.

What was measured:
[1] = qHTS RealTime-Glo MT Cell Viability Assay in HEK293 cells - 16 hour (AID 1224872); further: top concentration of the series differs between compounds; nearly all actives have a fitted effect of over 50% in size
Procedure, shortened: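 Tox21 10K qHTS, HEK293, 600 cells/well, RealTime-Glo reagent co-dispensed with cells; 5 h preincubation, compound by pintool, 37 C, luminescence at 0–40 h.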

[2] = qHTS RealTime-Glo MT Cell Viability Assay in HepG2 cells - 8 hour (AID 1224873); further: nearly all actives have a fitted effect of over 55% in size
Procedure, shortened: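 HepG2 cells (600/well) mixed with RealTime-Glo MT reagent, settled 5 h at 37 C/5% CO2 before compound addition. Nonlytic NanoLuc luminescence from viable-cell prosubstrate reduction read repeatedly during 40 h treatment at 37 C.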

[3] = qHTS RealTime-Glo MT Cell Viability Assay in HEK293 cells - 40 hour (AID 1224874); conditions: RealTime-Glo luminescence; max response: hits give low values; further: nearly all actives have a fitted effect of over 50% in size
Procedure, shortened: (§1)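 Viable HEK293 cells reduce a cell-permeant prosubstrate; the product diffuses out and is consumed by NanoLuc in the medium to give light. Compounds went in after a 5 h incubation and plates were read over the treatment course.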

[4] = A CellTox Green Cytotoxicity Assay to monitor cytotoxicity in HEK293 cells - 24 hour (AID 1224875); further: series mostly up to about 77 µM; nearly all actives have a fitted effect of over 45% in size
Procedure, shortened: (§2)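 Fluorescence intensity, read at 0, 8, 16, 24, 32 and 40 h of compound treatment, reflected dye binding to DNA of dead HEK293 cells; compounds (23 nL, DMSO) were added 5 h after plating cells with reagent.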

[5] = A CellTox Green Cytotoxicity Assay to monitor cytotoxicity in HepG2 cells - 16 hour (AID 1224876); further: nearly all actives have a fitted effect of over 45% in size
Procedure, shortened: (§3)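 Using 1536-well format, dye-containing HepG2 suspension was seeded, allowed 5 h at 37 C/5% CO2, dosed by pintool with compounds, positive and negative controls, and imaged for fluorescence across 40 h.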

[6] = qHTS RealTime-Glo MT Cell Viability Assay in HepG2 cells - 32 hour (AID 1224877); further: nearly all actives have a fitted effect of over 55% in size
Procedure, shortened: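 Cells + NanoLuc/prosubstrate dispensed (600 cells/well) → 5 h at 37 C/5% CO2 → compounds in DMSO transferred → 40 h incubation at 37 C, luminescence read at 0, 8, 16, 24, 32, 40 h.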

[7] = A CellTox Green Cytotoxicity Assay to monitor cytotoxicity in HepG2 cells - 24 hour (AID 1224878); further: nearly all actives have a fitted effect of over 45% in size
Procedure, shortened: as §3

[8] = A CellTox Green Cytotoxicity Assay to monitor cytotoxicity in HepG2 cells - 40 hour (AID 1224879); further: nearly all actives have a fitted effect of over 40% in size
Procedure, shortened: as §3

[9] = qHTS RealTime-Glo MT Cell Viability Assay in HEK293 cells - 0 hour (AID 1224880); further: top concentration of the series differs between compounds; nearly all actives have a fitted effect of over 45% in size
Procedure, shortened: as §1

[10] = A CellTox Green Cytotoxicity Assay to monitor cytotoxicity in HEK293 cells - 32 hour (AID 1224881); further: nearly all actives have a fitted effect of over 40% in size
Procedure, shortened: as §2
On the % scale 0 is the no-effect control and ±100 the full control effect.

C=CCc1cc(OC)c(O)c(C(=O)NCCO)c1
inactive: Potency [1] | outcome [2] | max response [3] 15.9% | Potency [4] | Potency [5] | Potency [6] | Potency [7] | Potency [8] | outcome [9] | Potency [10]

C[C@@H](N)C(=O)O
inactive: Potency [1] | outcome [2] | max response [3] 1.04% | Potency [4] | Potency [5] | Potency [6] | Potency [7] | Potency [8] | outcome [9] | Potency [10]

NS(=O)(=O)c1cc(-c2nn[nH]n2)c(NCc2cccs2)cc1Cl
inactive: Potency [1] | outcome [2] | max response [3] -3.29% | Potency [4] | Potency [5] | Potency [6] | Potency [7] | Potency [8] | outcome [9] | Potency [10]

CCCCCCCCOC(=O)CCCCCCCCC(=O)OCCCCCCCC
inactive: Potency [1] | outcome [2] | max response [3] 6.02% | Potency [4] | Potency [5] | Potency [6] | Potency [7] | Potency [8] | outcome [9] | Potency [10]

NC(=O)NS(=O)(=O)c1ccc(Cl)cc1
inactive: Potency [1] | outcome [2] | max response [3] 0.44% | Potency [4] | Potency [5] | Potency [6] | Potency [7] | Potency [8] | outcome [9] | Potency [10]

CCCCC1CCC(=O)O1 (stereo not given)
inactive: Potency [1] | outcome [2] | max response [3] -3.25% | Potency [4] | Potency [5] | Potency [6] | Potency [7] | Potency [8] | outcome [9] | Potency [10]

N#CSCC(=O)O
inactive: Potency [1] | outcome [2] | max response [3] 0.0274% | Potency [4] | Potency [5] | Potency [6] | Potency [7] | Potency [8] | outcome [9] | Potency [10]

CCCOCCC
inactive: Potency [1] | outcome [2] | max response [3] 23.9% | Potency [4] | Potency [5] | Potency [6] | Potency [7] | Potency [8] | outcome [9] | Potency [10]

Cc1cccc(C)c1NC(=O)CN1CCCCCC1
inactive: Potency [1] | outcome [2] | max response [3] 5.59% | Potency [4] | Potency [5] | Potency [6] | Potency [7] | Potency [8] | outcome [9] | Potency [10]

CC(C)(C)c1ccc(OC(=O)c2ccccc2O)cc1
inactive: Potency [1] | outcome [2] | max response [3] -15.3% | Potency [4] | Potency [5] | Potency [6] | Potency [7] | Potency [8] | outcome [9] | Potency [10]

COC(=O)c1ccc(OC)cc1
inactive: Potency [1] | outcome [2] | max response [3] 0.622% | Potency [4] | Potency [5] | Potency [6] | Potency [7] | Potency [8] | outcome [9] | Potency [10]

CC1=C(O)C(=O)OC1C (stereo not given)
inactive: Potency [1] | outcome [2] | max response [3] 1.31% | Potency [4] | Potency [5] | Potency [6] | Potency [7] | Potency [8] | outcome [9] | Potency [10]

NC/C=C/C(=O)O
inactive: Potency [1] | outcome [2] | max response [3] 2.11% | Potency [4] | Potency [5] | Potency [6] | Potency [7] | Potency [8] | outcome [9] | Potency [10]

CC(C)CC(=O)OCc1ccccc1
inactive: Potency [1] | outcome [2] | max response [3] 3.51% | Potency [4] | Potency [5] | Potency [6] | Potency [7] | Potency [8] | outcome [9] | Potency [10]

Cc1c(C(=O)NCCO)[n+](=O)c2ccccc2n1[O-]
inactive: Potency [1] | outcome [2] | max response [3] 0.805% | Potency [4] | Potency [5] | Potency [6] | Potency [7] | Potency [8] | outcome [9] | Potency [10]

O=C1CCN(c2ccccc2)N1
inactive: Potency [1] | outcome [2] | max response [3] 4.28% | Potency [4] | Potency [5] | Potency [6] | Potency [7] | Potency [8] | outcome [9] | Potency [10]

Cc1ccc([N+](=O)[O-])c(N)c1
inactive: Potency [1] | outcome [2] | max response [3] -1.42% | Potency [4] | Potency [5] | Potency [6] | Potency [7] | Potency [8] | outcome [9] | Potency [10]

CCN[C@H]1CN(CCCOC)S(=O)(=O)c2sc(S(N)(=O)=O)cc21
inactive: Potency [1] | outcome [2] | max response [3] -0.402% | Potency [4] | Potency [5] | Potency [6] | Potency [7] | Potency [8] | outcome [9] | Potency [10]

c1ccc(CN(CC2=NCCN2)c2ccccc2)cc1
inactive: Potency [1] | outcome [2] | max response [3] -19.9% | Potency [4] | Potency [5] | Potency [6] | Potency [7] | Potency [8] | outcome [9] | Potency [10]

CC1(C)S[C@@H]2[C@H](NC(=O)C(C(=O)O)c3ccccc3)C(=O)N2[C@H]1C(=O)O (stereo not given in full)
inactive: Potency [1] | outcome [2] | max response [3] -0.907% | Potency [4] | Potency [5] | Potency [6] | Potency [7] | Potency [8] | outcome [9] | Potency [10]

CCC(=O)O[C@]1(C(=O)SCF)[C@H](C)C[C@H]2[C@@H]3C[C@H](F)C4=CC(=O)C=C[C@]4(C)[C@@]3(F)[C@@H](O)C[C@@]21C
inactive: Potency [1] | outcome [2] | max response [3] 2.57% | Potency [4] | Potency [5] | Potency [6] | Potency [7] | Potency [8] | outcome [9] | Potency [10]

CC1=C(CC(=O)O)c2cc(F)ccc2/C1=C\c1ccc(S(C)(=O)=O)cc1
inactive: Potency [1] | outcome [2] | max response [3] 8.4% | Potency [4] | Potency [5] | Potency [6] | Potency [7] | Potency [8] | outcome [9] | Potency [10]

FC(F)(F)c1ccccc1
inactive: Potency [1] | outcome [2] | max response [3] 11.8% | Potency [4] | Potency [5] | Potency [6] | Potency [7] | Potency [8] | outcome [9] | Potency [10]
